From PubChem BioAssay
Active and inactive are the calls of the source.

Tests used:
[1] = small molecules captured by biotinylated probe aFSTL3 – biochemical, small-molecule microarray, fluorescence 635/667, stem cell growth factor project, primary screen (AID 1064); conditions: higher = more signal;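 note: measures binding of the biotinylated anti-FSTL3 antibody to printed compounds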
[2] = binders from COS7 lysate, DM2A8 probe, primary screen, torsin A project, cell lysate, small-molecule microarray, fluorescence 635/667 (AID 1065); conditions: higher = more signal, COS7 lysate expressing mutant human TOR1A
[3] = small molecules captured by biotinylated probe aFGF2 – biochemical, small-molecule microarray, fluorescence 635/667, stem cell growth factor project, primary screen (AID 1067); conditions: higher = more signal;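 note: measures binding of biotinylated aFGF2 protein to printed compounds on slides; z-score merges feature fluorescence and signal-to-noise across triplicate slides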
[4] = small molecules captured by biotinylated probe aFGF10 – biochemical, small-molecule microarray, fluorescence 635/667, stem cell growth factor project, primary screen (AID 1071); conditions: higher = more signal;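 note: score merges 667 nm spot intensity and signal to noise from triplicate slides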
[5] = molecular target: Neurogenic locus notch homolog protein 2 (Homo sapiens) (UniProt Q04721); test: small molecules binding Notch2 protein – biochemical, small-molecule microarray, 635 nm fluorescence, stem cell growth factors, primary screen (AID 1073); conditions: higher = more signal
Neurogenic locus notch homolog protein 2 (Homo sapiens), sequence (Q04721 whole entry, looked up, canonical isoform): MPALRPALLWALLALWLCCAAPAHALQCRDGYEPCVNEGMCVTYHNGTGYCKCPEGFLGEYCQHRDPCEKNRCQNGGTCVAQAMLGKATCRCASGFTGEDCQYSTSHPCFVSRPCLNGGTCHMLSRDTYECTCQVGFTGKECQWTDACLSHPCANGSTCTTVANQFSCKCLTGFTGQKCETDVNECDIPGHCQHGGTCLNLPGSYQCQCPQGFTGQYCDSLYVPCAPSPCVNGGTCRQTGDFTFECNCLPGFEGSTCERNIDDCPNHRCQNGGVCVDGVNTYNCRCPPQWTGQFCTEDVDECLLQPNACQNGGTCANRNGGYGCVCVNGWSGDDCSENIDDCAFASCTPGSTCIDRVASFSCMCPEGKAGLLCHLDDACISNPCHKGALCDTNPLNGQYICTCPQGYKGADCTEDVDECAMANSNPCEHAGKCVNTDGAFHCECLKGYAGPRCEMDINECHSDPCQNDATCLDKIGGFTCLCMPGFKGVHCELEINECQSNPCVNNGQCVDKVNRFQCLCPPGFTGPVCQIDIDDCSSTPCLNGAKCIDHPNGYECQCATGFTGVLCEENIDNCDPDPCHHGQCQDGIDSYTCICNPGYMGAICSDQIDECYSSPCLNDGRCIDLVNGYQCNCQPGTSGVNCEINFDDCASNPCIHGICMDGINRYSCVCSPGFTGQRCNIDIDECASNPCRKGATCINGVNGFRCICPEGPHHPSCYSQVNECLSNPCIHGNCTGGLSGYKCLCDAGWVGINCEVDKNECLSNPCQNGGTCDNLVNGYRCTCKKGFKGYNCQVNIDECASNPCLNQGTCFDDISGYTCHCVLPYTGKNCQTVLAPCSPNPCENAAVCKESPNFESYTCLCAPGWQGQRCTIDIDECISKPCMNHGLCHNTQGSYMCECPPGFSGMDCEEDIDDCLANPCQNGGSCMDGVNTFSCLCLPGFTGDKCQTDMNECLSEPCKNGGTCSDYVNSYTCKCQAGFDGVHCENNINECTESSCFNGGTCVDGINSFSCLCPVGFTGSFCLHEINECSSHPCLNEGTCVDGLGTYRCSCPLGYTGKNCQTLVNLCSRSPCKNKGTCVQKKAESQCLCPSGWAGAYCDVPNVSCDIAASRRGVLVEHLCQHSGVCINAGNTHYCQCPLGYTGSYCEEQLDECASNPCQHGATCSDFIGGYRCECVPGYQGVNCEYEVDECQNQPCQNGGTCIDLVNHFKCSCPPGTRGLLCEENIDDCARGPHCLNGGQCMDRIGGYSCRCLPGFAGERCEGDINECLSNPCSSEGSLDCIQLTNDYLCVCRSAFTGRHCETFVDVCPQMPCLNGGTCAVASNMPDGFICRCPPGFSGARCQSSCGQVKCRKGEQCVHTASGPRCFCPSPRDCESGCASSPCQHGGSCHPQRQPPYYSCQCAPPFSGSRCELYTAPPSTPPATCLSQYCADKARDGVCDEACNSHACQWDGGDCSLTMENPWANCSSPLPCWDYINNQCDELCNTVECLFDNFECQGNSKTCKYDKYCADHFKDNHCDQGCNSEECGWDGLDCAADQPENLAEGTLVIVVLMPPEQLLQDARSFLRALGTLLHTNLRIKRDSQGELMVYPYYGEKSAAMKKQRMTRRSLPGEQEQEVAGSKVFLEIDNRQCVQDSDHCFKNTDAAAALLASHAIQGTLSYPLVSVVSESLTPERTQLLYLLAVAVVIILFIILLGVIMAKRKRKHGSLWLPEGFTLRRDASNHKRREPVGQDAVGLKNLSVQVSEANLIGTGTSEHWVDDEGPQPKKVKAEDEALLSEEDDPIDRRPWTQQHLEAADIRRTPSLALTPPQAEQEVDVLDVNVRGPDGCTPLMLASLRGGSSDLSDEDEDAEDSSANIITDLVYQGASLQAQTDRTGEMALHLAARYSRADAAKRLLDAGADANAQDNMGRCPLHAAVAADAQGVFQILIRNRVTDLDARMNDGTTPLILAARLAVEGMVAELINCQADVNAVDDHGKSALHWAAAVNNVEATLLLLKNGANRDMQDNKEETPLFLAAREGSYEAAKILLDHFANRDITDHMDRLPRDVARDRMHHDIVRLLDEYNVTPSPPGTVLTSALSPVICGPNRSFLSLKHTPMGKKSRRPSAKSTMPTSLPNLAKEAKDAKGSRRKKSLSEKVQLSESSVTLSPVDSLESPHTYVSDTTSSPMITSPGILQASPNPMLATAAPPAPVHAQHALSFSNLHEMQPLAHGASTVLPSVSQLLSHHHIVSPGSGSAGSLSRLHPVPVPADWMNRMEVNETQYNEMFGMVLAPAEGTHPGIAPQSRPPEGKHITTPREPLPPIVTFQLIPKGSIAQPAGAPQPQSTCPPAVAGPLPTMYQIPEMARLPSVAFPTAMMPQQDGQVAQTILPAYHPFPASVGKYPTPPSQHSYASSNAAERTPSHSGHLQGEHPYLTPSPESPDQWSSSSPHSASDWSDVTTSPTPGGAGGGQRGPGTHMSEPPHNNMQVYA

[6] = molecular target: Pro-neuregulin-1, membrane-bound isoform (Homo sapiens) (UniProt Q02297); test: small molecules binding neuregulin-1 protein – biochemical, small-molecule microarray, fluorescence 635/667, psychiatric disease protein project, primary screen (AID 1075); conditions: NRG1 binding, 635 nm fluorescence, higher = more signal;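 note: score combines 667 nm spot fluorescence with signal to noise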
Pro-neuregulin-1, membrane-bound isoform (Homo sapiens), sequence (Q02297 whole entry, looked up, the tested form may be a part, canonical isoform): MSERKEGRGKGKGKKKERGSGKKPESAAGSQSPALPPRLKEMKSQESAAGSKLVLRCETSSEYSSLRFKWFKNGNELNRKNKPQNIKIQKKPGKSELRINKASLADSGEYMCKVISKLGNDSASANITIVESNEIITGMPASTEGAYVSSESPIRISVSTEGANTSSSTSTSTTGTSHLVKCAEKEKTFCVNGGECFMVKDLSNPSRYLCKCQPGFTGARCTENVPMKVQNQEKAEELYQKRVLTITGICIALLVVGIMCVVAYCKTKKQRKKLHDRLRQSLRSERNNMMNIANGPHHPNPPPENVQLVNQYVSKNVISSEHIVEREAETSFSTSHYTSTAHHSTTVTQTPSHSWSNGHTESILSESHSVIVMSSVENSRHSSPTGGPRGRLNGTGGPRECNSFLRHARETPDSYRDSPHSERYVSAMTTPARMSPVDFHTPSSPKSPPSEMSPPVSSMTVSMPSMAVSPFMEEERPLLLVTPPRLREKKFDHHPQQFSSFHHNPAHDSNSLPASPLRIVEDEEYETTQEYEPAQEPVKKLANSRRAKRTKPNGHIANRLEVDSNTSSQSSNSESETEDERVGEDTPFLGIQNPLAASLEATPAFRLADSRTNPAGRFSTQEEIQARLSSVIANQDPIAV

[7] = test system: Neuregulin-1 EGF-like domain; test: small molecules binding NRG1 EGF domain – biochemical, small-molecule microarray, 635 nm fluorescence, primary screen (AID 1081); conditions: higher = more signal;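 note: binding of the protein to compounds printed on small-molecule microarray slides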
[8] = FRG1 expression reporter modulators in myotubes – cell-based, C2C12 myotubes, firefly/Renilla luciferase, luminescence, FRG1 inhibition for FSHD, primary screen (AID 1084); conditions: FRG1 promoter luciferase, higher = more signal, called active from +8 up or from −8 down
[9] = small molecules captured by biotinylated probe aFST – biochemical, small-molecule microarray, fluorescence 635/667, stem cell growth factor project, primary screen (AID 1086); conditions: higher = more signal;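 note: score merges 667 nm fluorescence with signal-to-noise of each printed compound spot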
[10] = binders of probe aHhip on microarray, primary screen, stem cell growth factor project, biochemical, small-molecule microarray, fluorescence 635/667 (AID 1087); conditions: higher = more signal;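 note: score merges spot fluorescence at 667nm with spot signal to noise ratio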

| Compound | composite z-score [1] | composite z-score [2] | composite z-score [3] | composite z-score [4] | composite z-score [5] | composite z-score [6] | composite z-score [7] | z-score [8] | composite z-score [9] | composite z-score [10] |
| --- | --- | --- | --- | --- | --- | --- | --- | --- | --- | --- |
| C=CCN1C(=O)[C@@]2(O[C@@H](CCO)[C@H]([Si](C)(C)c3ccc(OC)cc3)[C@H]2C)c2cc(N3CCOC3=O)ccc21 | -0.0204 | 0.0241 | -0.0455 | 0.448 | 0.165 | 1.21 | 1.09 | -1.66 (inactive) | 0.162 | -0.236 |
| COC(=O)C1=CC(CCCO)=CC(c2ccc(CN3CCCC3)cc2)N(Cc2cc3c(cc2Br)OCO3)C=C1C(=O)OC (stereo not given) | 0.942 | 1.66 | 0.19 | 1.26 | 1.61 | 2.4 | 1.18 | 0.046 (inactive) | 1.97 | 0.0605 |
| COc1ccc(C(=O)Nc2cccc(CN3C(=O)[C@@]4(O[C@@H](CC(=O)N(CCO)Cc5ccccc5)[C@H]([Si](C)(C)c5ccc(OC)cc5)[C@H]4C)c4ccccc43)c2)cc1 | -0.117 | 0.741 | -0.119 | 0.079 | -0.342 | 0.585 | 1.09 | -2.55 (inactive) | -0.141 | 0.0274 |
| CC(C)(C)OC(=O)CC[C@]1(C(=O)N2CCCCC2)COC(c2ccc(OCCCO)cc2)=N1 | 0.161 | 1.05 | 0.0159 | 1.2 | 1.6 | 1.35 | 1.15 | -2.51 (inactive) | 0.372 | 0.0373 |
| COCCOC(=O)N1C(=O)[C@@]2(c3cc(C#CCC(C(=O)OC)C(=O)OC)ccc31)[C@H](c1ccc(OCCO)cc1)N1[C@H](c3ccccc3)[C@H](c3ccccc3)OC(=O)[C@H]1[C@@H]2C(=O)Nc1nc2ccccc2s1 | -0.0598 | 0.215 | -0.17 | 0.383 | 1.22 | -0.0762 | 1.23 | 4.65 (inactive) | 0.524 | -0.148 |
| CCOC(=O)C[C@H]1[C@H](OC(=O)c2ccc(-c3ccccc3)cc2)[C@@H](NC(=O)CC(C)C)c2cc(OCCCO)ccc2N1C(=O)c1ccccc1 | -0.308 | -0.288 | -0.0236 | 0.311 | 0.623 | -0.037 | 0.648 | -0.165 (inactive) | 0.547 | -0.217 |
| CC(C)C(=C=CC[C@@H](O)c1cccc(OCCO)c1)C[C@@H](O)COCc1ccccc1 | -0.0972 | -0.254 | -0.0835 | 0.45 | -0.554 | -0.0802 | -0.547 | -2.12 (inactive) | 0.182 | -0.188 |
| O=C(CS)NCCCCCNC(=O)[C@@H]1C[C@@H]2C(=O)N[C@@H](Cc3ccccc3)C(=O)N2[C@@H]1c1cccc(OCCO)c1 | -0.0315 | 0.692 | -0.01 | 0.325 | 0.0566 | 1.43 | 1.39 | 0.057 (inactive) | 0.0454 | -0.277 |
| CC(C)CNC(=O)[C@@]1(c2ccc([N+](=O)[O-])cc2)CC(=O)N(C2CCCCC2)[C@@H]1c1ccc(CO)cc1 | 0.574 | 0.219 | 0.0353 | -0.0872 | 0.554 | 0.452 | 1.26 | -0.639 (inactive) | 0.859 | -0.132 |
| COc1cc2c(cc1O)C(c1ccc(CN3CCCC3)cc1)N(C)CC2 (stereo not given) | -1.13 | -0.77 | -0.148 | 0.0711 | -0.101 | 2.19 | 1.07 | -0.426 (inactive) | -0.382 | -0.81 |
| CC(=O)NCCCC[C@@H]1NC(=O)[C@@H]2C[C@H](C(=O)NCCCCCCN)[C@H](c3cccc(OCCO)c3)N2C1=O | 0.501 | 0.43 | -0.0336 | 0.281 | -0.149 | 1.63 | 1.08 | 2.15 (inactive) | -0.0064 | -0.0296 |
| COCCOC(=O)N1C(=O)[C@@]2(c3cc(C#CCNC(N)=O)ccc31)[C@H](c1ccc(O)cc1)N1[C@H](c3ccccc3)[C@H](c3ccccc3)OC(=O)[C@H]1[C@@H]2C(=O)N1CCN(c2ncccn2)CC1 | -0.487 | 0.594 | 0.0762 | 0.661 | 0.629 | 1.19 | 1.1 | -0.523 (inactive) | 0.34 | -0.218 |
| C=C(/C(=C/C[C@@H](OC(C)=O)c1ccc(CO)o1)c1cc(C(=O)OC)ccc1OC)C(C)C | -0.245 | -0.02 | -0.076 | 0.938 | 1.18 | 1.18 | 1.21 | -0.0698 (inactive) | -0.0417 | -0.0618 |
| COCCOC(=O)N1C(=O)[C@@]2(c3cc(C#CCNC(N)=O)ccc31)[C@H](c1ccc(OCCO)cc1)N1[C@H](c3ccccc3)[C@H](c3ccccc3)OC(=O)[C@H]1[C@@H]2C(=O)NC[C@H](O)c1ccccc1 | -0.0349 | 0.907 | -0.0881 | 0.417 | 1.25 | 0.46 | 0.77 | 0.499 (inactive) | 0.506 | -0.215 |
| CCOC(=O)C1=CCC(c2ccco2)N(S(=O)(=O)c2ccc(C)cc2)C1 (stereo not given) | 0.632 | -0.0497 | 0.0061 | 0.864 | 1.62 | 1.46 | 0.791 | -2.47 (inactive) | 0.803 | 0.127 |
| CN1C(=O)C2C(C1=O)C1C=C(CCCO)C2C(c2cccs2)N1Cc1cc2c(cc1Br)OCO2 (stereo not given) | -0.262 | 0.725 | 0.131 | 0.645 | 1.62 | 2.19 | 1.28 | -3.26 (inactive) | 1.6 | -0.109 |

| Compound | composite z-score [1] | composite z-score [2] | composite z-score [3] | composite z-score [4] | composite z-score [5] | composite z-score [6] | composite z-score [7] | z-score [8] | composite z-score [9] | composite z-score [10] |
| --- | --- | --- | --- | --- | --- | --- | --- | --- | --- | --- |
| C=CCC(OC(C)=O)[C@@H]1[C@@H](N(Cc2ccc(-c3ccccc3)cc2)C(=O)c2ccc(C)cc2)c2cc(OCCCO)ccc2N1C(=O)Cc1ccc2ccccc2c1 (stereo not given in full) | -0.377 | -0.221 | -0.107 | 0.0733 | 0.0573 | -0.283 | -0.422 | -2.08 (inactive) | 0.203 | -0.134 |
| COc1ccc([Si](C)(C)[C@H]2[C@H](CC(=O)N3Cc4ccccc4C[C@H]3CO)O[C@@]3(C(=O)N(Cc4ccc(N5C(=O)c6cccc7cccc5c67)cc4)c4ccccc43)[C@@H]2C)cc1 | -0.0494 | 0.245 | -0.0953 | 0.329 | 0.393 | 1.73 | 1.17 | -4.44 (inactive) | 1.07 | 0.61 |
| COc1ccc(C(O)C2C=CC3C(=O)N(c4ccccc4)C(=O)C3N2Nc2ccccc2)cc1 (stereo not given) | -0.0234 | 0.316 | 0.142 | 0.979 | 1.66 | 1.93 | 1.31 | -1.07 (inactive) | 0.531 | 0.289 |
| C[C@]1(C(=O)O)c2ccccc2C(=O)N(Cc2ccc(OC(F)(F)F)cc2)[C@H]1c1ccc(CO)cc1 | 0.592 | -0.139 | -0.0442 | -0.106 | -0.0052 | 0.787 | 0.509 | -1.27 (inactive) | 0.302 | -0.226 |
| CN1C=C(C(=O)OCCS(C)(=O)=O)C(C(=O)OCCS(C)(=O)=O)=CC(c2ccc(CO)cc2)=CC1c1cccs1 (stereo not given) | -0.0269 | -0.0376 | -0.0448 | 0.236 | -0.0588 | 1.47 | 1.03 | 2.55 (inactive) | 0.0216 | 0.0024 |
| [N-]=[N+]=NCc1ccccc1[C@@H]1OC(c2ccc(OCCCO)cc2)=N[C@]1(Cc1ccccc1N=[N+]=[N-])C(=O)NCCN1CCOCC1 | -0.0579 | 0.909 | 0.088 | 0.828 | 1.56 | 1.19 | 1.25 | 0.982 (inactive) | 1.11 | -0.213 |
| C=C(C(=O)CC[C@H](OC(=O)c1ccccc1-c1ccccc1C(=O)O)c1ccccc1OCCO)C(C)C | -0.148 | 0.724 | -0.163 | 0.782 | 0.393 | 0.61 | 1.18 | -1.38 (inactive) | 0.117 | -0.0994 |
| COC(=O)C1N=C(c2ccc(OCCCO)cc2)N(c2ccccc2)O1 (stereo not given) | 0.397 | 0.148 | -0.0189 | 1.17 | 1.54 | 1.1 | 0.913 | 2.35 (inactive) | 0.897 | -0.317 |
| NCCCCCNC(=O)[C@@H]1C[C@@H]2C(=O)N3CCC[C@H]3C(=O)N2[C@@H]1c1ccc(O)cc1 | 1.19 | 0.0642 | 0.0232 | 0.42 | 0.714 | 0.976 | 1.1 | 0.0207 (inactive) | 1 | 0.0053 |
| CCN(CC)c1ccc(N2CC=CC34O[C@@H]5/C=C\CCC(C)OC(=O)C5[C@H]3C(=O)N(C(C)CO)[C@@H]4C2=O)cc1 (stereo not given in full) | -0.0462 | -0.362 | -0.116 | -0.244 | -1.06 | 0.168 | -0.527 | 0.355 (inactive) | -0.293 | -0.652 |
| CC(C)[C@H]1NC(=O)[C@@]23C(=O)N[C@@H](Cc4ccccc4)C2[C@H](C)[C@@]2(C)O[C@H]2C3/C=C/C/C=C\CNC(=O)[C@H](Cc2ccccc2)NC1=O (stereo not given in full) | -0.264 | 0.425 | -0.0462 | 1.01 | 0.878 | 0.781 | 0.957 | 0.304 (inactive) | 0.353 | 0.235 |
| O=C1C2C=CC(C(O)c3ccc4c(c3)OCO4)N(Nc3ccccc3)C2C(=O)N1c1ccccc1 (stereo not given) | 0.154 | -0.186 | 0.0917 | 0.847 | 1.55 | 1.46 | 1.09 | -0.545 (inactive) | 1.38 | -0.204 |
| O=C1O[C@H](c2ccccc2)[C@H](c2ccccc2)N2[C@H]1[C@@H](C(=O)O)[C@]1(C(=O)Nc3ccc(C#CC4(O)CCCCCC4)cc31)[C@H]2c1ccc(O)cc1 | -0.252 | 0.128 | -0.166 | 0.439 | -0.0475 | 1.28 | 0.866 | -0.278 (inactive) | -0.247 | -0.134 |
| C=CCNC(=O)[C@@H]1[C@H]2C(=O)O[C@H](c3ccccc3)[C@H](c3ccccc3)N2[C@H](c2ccc(O)cc2)[C@@]12C(=O)N(C(=O)OCCOC)c1ccc(C#CCCO)cc12 | -0.0125 | 0.376 | -0.0222 | 0.82 | 0.258 | 1.05 | 1.35 | 0.354 (inactive) | 0.256 | 0.0274 |
| COc1ccc([Si](C)(C)[C@H]2[C@H](CCO)O[C@@]3(C(=O)N(Cc4ccc(N5C(=O)c6ccccc6Oc6ccccc65)cc4)c4ccccc43)[C@@H]2C)cc1 | 0.603 | -0.352 | -0.081 | 0.251 | -0.389 | 0.0473 | 0.644 | -3.69 (inactive) | -0.601 | -0.284 |
| O=C1[C@@H]2[C@@H](CC(COc3ccccc3)=C3[C@@H](CCc4ccccc4)OB(O)C[C@@H]32)C(=O)N1Cc1ccccc1 | -0.559 | 0.242 | -0.0737 | 0.265 | 0.697 | 0.81 | -0.113 | 0.0109 (inactive) | 0.531 | -0.289 |
